A selection: hits, their analogues and other compounds. The true share with any hit is near 19%.
Gal4-VP16 FLuc = inhibits Gal4-VP16 luciferase reporter, ROR gamma counter-screen. AID 2546. actives 3.5% (n = 310,000). Potency, µM (series often up to 53.6 µM), for the others: top-dose activity, negative = inhibition, hits mostly inhibitors. Drosophila S2 Gal4-VP16 UAS-luciferase, luminescence, 20 h;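 also: Gal4-VP16 expression switched on by copper sulfate through the metallothionein promoter; nearly all actives have a fitted effect of over 50% in size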
RORgamma inh = ROR gamma (mouse) transcription inhibition | actives 5.4% (n = 310,000) | P51450 | Potency, µM (top dose mostly 53.6 µM), without a hit: top-dose activity change, negative = inhibition, most hits filed as inhibitors | AID 2551 | Drosophila S2 Gal4-RORgamma UAS-luciferase reporter, 20 h; also: nearly all actives have a fitted effect of over 60% in size
Target sequence (P51450 whole entry, looked up, the tested form may be a part): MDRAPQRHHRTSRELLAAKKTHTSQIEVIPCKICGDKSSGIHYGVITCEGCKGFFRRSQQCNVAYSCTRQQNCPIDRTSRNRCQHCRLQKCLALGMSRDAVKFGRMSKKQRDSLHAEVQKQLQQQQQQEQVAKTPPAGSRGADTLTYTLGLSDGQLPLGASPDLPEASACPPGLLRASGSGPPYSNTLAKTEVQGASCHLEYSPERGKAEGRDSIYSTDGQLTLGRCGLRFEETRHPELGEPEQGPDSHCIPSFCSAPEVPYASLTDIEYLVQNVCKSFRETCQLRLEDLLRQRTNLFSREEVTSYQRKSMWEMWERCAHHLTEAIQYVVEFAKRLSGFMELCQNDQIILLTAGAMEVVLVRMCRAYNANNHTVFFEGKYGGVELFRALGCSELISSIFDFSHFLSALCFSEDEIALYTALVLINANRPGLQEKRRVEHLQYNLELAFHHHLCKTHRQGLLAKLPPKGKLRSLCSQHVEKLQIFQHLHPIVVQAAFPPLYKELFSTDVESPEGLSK
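Compounds are pin-transferred onto Drosophila Schneider cells expressing a copper-inducible Gal4–ROR gamma transactivation domain fusion. After 1 hr, copper sulfate is added to 700 uM final; luciferase is read 20 hr later.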
DT40 TDP1 no CPT = qHTS for Inhibitors of human tyrosyl-DNA phosphodiesterase 1 (TDP1): qHTS in cells in absence of CPT; Potency, µM (highest dose often 46.2 µM), inactives show top-dose activity change, negative = growth inhibition, usual class: inhibitors; actives 15% (n = 420,000); DT40 Tdp1-/- hTDP1 cells, no CPT, ATP luminescence, 48 h; AID 686978, 2013; also: nearly all actives have a fitted effect of over 55% in size
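Chicken DT40 Tdp1-/- cells complemented with human TDP1, screened without camptothecin (DMSO vehicle only), 400 cells/well. Compounds pin-transferred, cells incubated at 37 °C for at least 48 hr. Growth read as ATP-dependent luminescence (CellTiter-Glo, 30 min at RT).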
TDP1 block = blocks human tyrosyl-DNA phosphodiesterase 1; Potency, µM (titrated, usually from 130 µM), inactives show top-dose activity change, negative = inhibition, most hits filed as inhibitors; recombinant TDP1, AlphaScreen DNA substrate cleavage; AID 485290; actives 0.28% (n = 350,000); Q9NUW8; also: nearly all actives have a fitted effect of over 40% in size
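Recombinant human Tdp1 (E. coli-expressed, 1 nM final) preincubated with compounds 15 min at room temperature, then 5'-biotin/3'-phosphotyrosine-FITC DNA substrate (15 nM final) added for 5 min. AlphaScreen beads (10 ug/ml final) added 10 min; cleavage lowers signal.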
TDP1 cell CPT = DT40-hTDP1 cell growth loss with CPT. chicken DT40 Tdp1-/-;hTDP1 cells + 20 nM CPT, ATP luminescence, 48 h. Potency, µM (titrated, usually from 46.2 µM), for inactives: at the top dose activity change, negative = growth inhibition, usual class: inhibitors. actives 12% (n = 420,000). AID 686979; also: nearly all actives have a fitted effect of over 55% in size
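Chicken DT40 Tdp1-/- cells stably complemented with human TDP1 were seeded at 400 cells/well in medium containing 20 nM camptothecin, exposed to pin-transferred compounds, and grown at 37 °C for at least 48 hr. Viability was read as ATP luminescence.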
* = called active by the depositor; ? = inconclusive; · = no result given; [ ] = another dose, or the depositor's remark. Calls follow the shape of the dose curve; as a rule, active = well fitted curve in the direction sought with a large enough effect; inconclusive = small, poorly fitted or top-dose-only effect, or another doubt; inactive = no such curve, though single readings can be large; an effect the other way counts as inactive or inconclusive. % is scaled to controls: 0 for no effect and ±100 for the full control effect; potency is read from the fitted curve at half-maximal effect.

SMILES | Gal4-VP16 FLuc | RORgamma inh | DT40 TDP1 no CPT | TDP1 block | TDP1 cell CPT
Cc1ccc(N(C)S(=O)(=O)c2cccc(C(=O)OCC(=O)c3c(N)n(C)c(=O)n(C)c3=O)c2)cc1 | · | · | 18µM* | -1% | ?
CN1C(=O)N(C)C2CC1N(C)C(=O)N2C | 2% | 7% | 0% | 0% | 1%
CC[C@]1(O)CC2CN(CCc3c([nH]c4ccccc34)[C@@](C(=O)OC)(c3cc4c(cc3OC)N(C)[C@H]3[C@@](O)(C(N)=O)[C@H](O)[C@]5(CC)C=CCN6CC[C@]43[C@@H]65)C2)C1 (stereo not given in full) | · | · | 0.34µM* | · | 0.34µM*
COc1ccc(OC)c(CCNC(=O)C(C)n2nc(C)c3c(C)n(-c4ccc(C)cc4)nc3c2=O)c1 (stereo not given) | -11% | ? | 18µM* | 8% | ?
N#C/C(=C\c1cccs1)C(=O)NCc1ccccc1 | 15% | 34% | 21µM* | 5% | 12µM*
O=C(Nc1cc(Cl)ccc1O)c1cc(-c2ccc3c(c2)OCO3)on1 | · | · | 2% | -1% | -5%
COc1cc(-c2noc(C)c2/C=C/c2cccc([N+](=O)[O-])c2)cc(OC)c1OC | -9% | ? | 1.6µM* | · | 1.3µM*
CC(C)NC(=O)c1noc2cc([N+](=O)[O-])ccc12 | -28% | 3% | 1% | 2% | 3%
CCNC(=S)N1CCN(c2ccc([N+](=O)[O-])cc2)CC1 | -3% | ? | -92% | 3% | -81%
O=[N+]([O-])c1ccc(N2CCCCCC2)c([N+](=O)[O-])c1 | 6%[0.365 µM] | 27% | -24% | 5% | -11%
O=C(O)c1ccc(COc2ccc3ccccc3c2)o1 | 17% | 14% | -10% | 5% | 1%
CC(C)(C)S(=O)(=O)/C(C#N)=N/Nc1ccc(Cl)cc1 | ? | ? | 15µM* | 2% | ?
CCC(C)NC(=O)C1(NC(=O)Nc2ccccc2)CCCCC1 (stereo not given) | -3% | -18% | 18µM* | 1% | 16µM*
Cc1ccc(C(=O)n2cnc3ccccc32)cc1C | 1% | 13% | -14% | · | -2%
C/C(=N\NC(=S)NCc1ccccc1)c1ccco1 | 7.1µM* | 1.8µM* | ? | 5% | ?
Cc1nn(Cc2ccc(Cl)cc2)c(C)c1NC(=O)c1c(-c2ccccc2)noc1C | -24% | ? | -30% | -11%[56.1 µM] | 16µM*
S=C(Nc1ccc(Cl)cc1Cl)NC1CCN(Cc2ccccc2)CC1 | ? | ? | 16µM* | 2% | 21µM*
Oc1ccc(O)c(Cc2nc3ccccc3[nH]2)c1 | -29% | 16µM* | 8.2µM* | 0% | ?
COC(=O)Nc1nc2ccc(C(=O)c3ccc(F)cc3)cc2[nH]1 | -14% | 7% | · | 6% | ·
CC[N+](C)(C)c1cccc(O)c1 | -3% | 3% | 9% | 3% | 13%
Cc1ccc(-n2ncc(C(=O)NCCN3CCc4ccccc4C3)c2C2CCN(C(=O)OC(C)(C)C)CC2)cc1C | · | · | 21µM* | 7% | 16µM*
Cc1c(C#N)c(NC(=O)CCl)n(Cc2cccs2)c1C | ? | -13% | 2.6µM* | -3% | 5.2µM*
O=C(NCc1ccccc1)c1cc(C2CCCN(C(=O)c3cccs3)C2)on1 (stereo not given) | · | · | -10% | · | ?
COC(=O)Cc1ccc(NC(=S)N2CCN(c3ccccn3)CC2)cc1 | -4% | 15% | ? | · | -11%
COc1ccc(NS(=O)(=O)c2cc([N+](=O)[O-])ccc2N/N=C\c2c(C)[nH]c3ccccc23)cc1 | 0% | -7% | ? | 1% | 16µM*
COc1cccc(CNCC(O)(c2ccc(Cl)cc2)c2ccc(Cl)cc2)c1 | ? | ? | 23µM* | 0% | 23µM*
COc1cc(OC)cc(-c2c(Sc3ccccc3)c3cc(-c4cnc(N5CCOCC5)nc4)ccc3n2C)c1 | · | · | ? | · | -1%
O=C(Nc1ccc(F)cc1F)C1CCN(c2ncnc3c2sc2cccc(F)c23)CC1 | -3% | -1% | 16µM* | · | 6.5µM*
